Source: PubChem BioAssay (NCATS)
Records with an inconclusive call do not appear. Active and inactive are the calls of the source. Calls follow the shape of the dose curve; as a rule, active = well fitted curve in the direction sought with a large enough effect; inconclusive = small, poorly fitted or top-dose-only effect, or another doubt; inactive = no such curve, though single readings can be large; an effect the other way counts as inactive or inconclusive.

Experiments:
[1] = test system: Zika virus NS2B-NS3 protease (linked); assay: 384 well plate NINDS AMC confirmatory qHTS for Zika virus inhibitors (AID 1347163);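 also: fluorescence of AMC released from Ac-VKTGKR-AMC peptide cleaved by the protease; top concentration of the series differs between compounds; nearly all actives have a fitted effect of over 50% in size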
How it was run: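 Fluorescence at 355/460 nm was read after 25 minutes of cleavage of 30 microM Ac-VKTGKR-AMC at room temperature, in the dark. Before substrate addition, compounds (up to 1 mM final) sat ~15 minutes with 5, 30 or 60 nM linked protease. Signals were normalized to no-enzyme and no-inhibitor wells.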

[2] = OV-KATE Cancer Cell Toxicity qHTS against the NCATS CANVASS Library (AID 1347345)
How it was run: (§1)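 In this cytotoxicity screen, 1000 cells per well rested 4 hours, then received compound (11 concentrations) for a 72-hour incubation; an ATP-dependent luminescent signal (CellTiter-Glo) was the endpoint.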

[3] = HPAF-II Cancer Cell Toxicity qHTS against the NCATS CANVASS Library (AID 1347346); also: nearly all actives have a fitted effect of over 55% in size
How it was run: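 Cytotoxicity read-out was CellTiter-Glo luminescence after 72 h at 37 degrees C exposure of HPAF-II cells (1000/well) to compounds in an 11-point titration.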

[4] = UWB1.289 Cancer Cell Toxicity qHTS against the NCATS CANVASS Library (AID 1347347); also: nearly all actives have a fitted effect of over 60% in size
How it was run: as §1

[5] = OV-SAHO Cancer Cell Toxicity qHTS against the NCATS CANVASS Library (AID 1347348); also: nearly all actives have a fitted effect of over 55% in size
How it was run: as §1

[6] = Panc-1005 Cancer Cell Toxicity qHTS against the NCATS CANVASS Library (AID 1347349); also: nearly all actives have a fitted effect of over 60% in size
How it was run: as §1

[7] = SW1088 Cancer Cell Toxicity qHTS against the NCATS CANVASS Library (AID 1347350); details: SW1088 viability, CellTiter-Glo luminescence, 72 h; at 38.3 µM (top of the series); also: nearly all actives have a fitted effect of over 75% in size
How it was run: as §1

[8] = U-118MG Cancer Cell Toxicity qHTS against the NCATS CANVASS Library (AID 1347351)
How it was run: as §1

[9] = COV-362 Cancer Cell Toxicity qHTS against the NCATS CANVASS Library (AID 1347352)
How it was run: (§2)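 Toxicity was measured as CellTiter-Glo luminescence after 72 h exposure to an 11-point compound series. Compound was added to 1000 cells/well 4 h after seeding.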

[10] = A2780 Cisplatin Sensitive Ovarian Cancer Cell Toxicity qHTS against the NCATS CANVASS Library (AID 1347353); details: A2780 ovarian cancer viability, ATPLite luminescence, 72 h; at 46.1 µM (top of the series); also: nearly all actives have a fitted effect of over 60% in size
How it was run: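 Cisplatin-sensitive A2780 ovarian cells (750/well) received compound in 11 concentrations, and were incubated 72 h at 37 °C. ATP content was measured by ATPLite luminescence; bortezomib served as control.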

[11] = UWB1.289-WTBRCA1 Cancer Cell Toxicity qHTS against the NCATS CANVASS Library (AID 1347354); details: UWB1.289-WTBRCA1 viability, CellTiter-Glo luminescence, 72 h; at 38.3 µM (top of the series)
How it was run: as §2

[12] = HEK-293 Cancer Cell Toxicity qHTS against the NCATS CANVASS Library (AID 1347355); details: HEK-293 viability, CellTiter-Glo luminescence, 72 h; at 46.1 µM (top of the series); also: nearly all actives have a fitted effect of over 65% in size
How it was run: as §2

[13] = HPAF-II 24hr Apoptosis Induction qHTS against the NCATS CANVASS Library (AID 1347356)
How it was run: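 Caspase-Glo 3/7 luminescence, read after 15 min room-temperature development, measures apoptosis in HPAF-II cells treated 24 h at 37 degrees C with an 11-point concentration series; 500 cells/well; doxorubicin control.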

[14] = HEK293 18hr Apoptosis Induction qHTS against the NCATS CANVASS Library (AID 1347357)
How it was run: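 Caspase-Glo 3/7 luminescence (15 min, room temperature) measured apoptosis after an 18-hour, 37 degrees C exposure of HEK293 cells (500 cells/well) to compounds in 11 points.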

Measured: outcome

Oc1c(Cl)cc(Cl)cc1Sc1cc(Cl)cc(Cl)c1O
inactive: [1]

COc1c(C)c2c(c(O)c1C/C=C(\C)CCC(=O)O)C(=O)OC2
inactive: [1]

CN1CCC[C@@H]1c1cccnc1
inactive: [2] | [3] | [4] | [5] | [6] | [7] | [8] | [9] | [10] | [11] | [12] | [13] | [14]
